Results taken from PubChem BioAssay (NCATS).

These compounds were tested against Glucocorticoid receptor (Homo sapiens) (UniProt P04150) (assay: GR-GFP Redistribution (AID 450)). Conditions: U2OS GR-GFP nuclear translocation, laser cytometry, 2 h; series mostly up to 20.6 µM;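 active means compounds whose dose series gives a full or clear partial fitted curve of increased nuclear translocation; inconclusive means weak partial curve or effect only at the top dose; inactive means no dose-dependent translocation response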.
Sequence of Glucocorticoid receptor (Homo sapiens) (P04150 whole entry, looked up): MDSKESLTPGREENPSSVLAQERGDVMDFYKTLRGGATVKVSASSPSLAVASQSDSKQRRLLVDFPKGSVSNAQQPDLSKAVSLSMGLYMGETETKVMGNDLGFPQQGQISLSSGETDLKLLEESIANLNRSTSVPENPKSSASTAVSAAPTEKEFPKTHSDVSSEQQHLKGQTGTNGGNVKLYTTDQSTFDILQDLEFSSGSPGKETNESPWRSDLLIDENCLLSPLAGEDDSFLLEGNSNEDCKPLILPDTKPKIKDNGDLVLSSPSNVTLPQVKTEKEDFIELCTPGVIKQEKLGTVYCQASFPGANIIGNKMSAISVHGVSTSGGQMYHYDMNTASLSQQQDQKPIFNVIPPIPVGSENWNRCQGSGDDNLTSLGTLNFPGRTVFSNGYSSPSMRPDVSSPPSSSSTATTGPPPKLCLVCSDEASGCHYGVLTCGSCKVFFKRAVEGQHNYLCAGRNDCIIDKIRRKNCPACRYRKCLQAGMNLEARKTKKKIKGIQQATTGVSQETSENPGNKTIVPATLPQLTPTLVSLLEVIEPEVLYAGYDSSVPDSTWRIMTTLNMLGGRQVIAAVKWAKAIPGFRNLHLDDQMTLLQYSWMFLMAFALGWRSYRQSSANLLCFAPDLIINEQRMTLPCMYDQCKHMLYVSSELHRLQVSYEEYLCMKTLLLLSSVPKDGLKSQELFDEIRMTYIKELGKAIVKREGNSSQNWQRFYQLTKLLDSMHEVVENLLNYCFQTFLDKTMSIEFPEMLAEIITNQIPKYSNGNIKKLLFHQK
Potency means the concentration at half of the fitted maximal effect.

Potency, inactive:
COc1ccc2c(c1OC)C(=O)N1c3ccccc3C(=O)N(c3ccccc3F)C21 (stereo not given) > 20.6 µM
Clc1ccc2[nH]c3c(NCCN4CCOCC4)ncnc3c2c1 > 20.6 µM
Cc1c(C)c2cc(Cl)c(O)c(CN3CCCCC3)c2oc1=O > 20.6 µM
CNC(=O)CC(C(=O)O)c1ccc(OC(C)C)cc1 (stereo not given) > 20.6 µM
CC(C)CSc1nc(N2CCOCC2)c2c(c1C#N)CC(C)(C)SC2 > 20.6 µM
CC(C)Sc1nc(N2CCCC2)c2c(c1C#N)CC(C)(C)OC2 > 20.6 µM
Nc1nnnn1/N=C/c1ccco1 > 20.6 µM
COc1ccc(-c2oc3ncn4nc(COc5ccccc5)nc4c3c2-c2ccc(OC)cc2)cc1 > 20.6 µM
COCCCNC(=O)c1c(N)n(/N=C/c2cccnc2)c2nc3ccccc3nc12 > 20.6 µM
Cn1ccnc1C(O)c1ccc(OCc2ccccc2)cc1 (stereo not given) > 20.6 µM
Cn1c(=O)c2c3c(sc2n2c(SCc4ccccc4)nnc12)CCCC3 > 20.6 µM
CC1CN(C2CCN(C(=O)c3ccccc3)CC2)CC(C)O1 (stereo not given) > 20.6 µM
Cc1ccc(N2C(=O)CC(N(O)C3CC(=O)N(c4ccc(C)cc4)C3=O)C2=O)cc1 (stereo not given) > 20.6 µM
c1coc(-c2nnc3sc(Cc4cccs4)nn23)c1 > 20.6 µM
CCC1CCCCN1c1nc(-c2ccncc2)nc2ccccc12 (stereo not given) > 20.6 µM
COc1cc2c(C(=O)N3CCN(c4ccccc4)CC3)c(C)oc2cc1Br > 20.6 µM
Cc1ccc2nc(NCc3ccccc3)[nH]c2c1 > 20.6 µM
CC(C)c1nc(NCC2CCCO2)c(C#N)c2c1COC(C)(C)C2 (stereo not given) > 20.6 µM
COc1cccc(CNc2ccc(Br)cn2)c1O > 20.6 µM
CCc1cc(=O)oc2c(CN3CCN(C)CC3)c(O)c(Cl)cc12 > 20.6 µM
O=C(O)CC(NCc1ccco1)C(=O)OCC1CCCO1 (stereo not given) > 20.6 µM
CCCCNC(=O)C(C#N)c1nc2ccccc2nc1N1CCN(Cc2ccc3c(c2)OCO3)CC1 (stereo not given) > 20.6 µM
CCCc1cc(NCCCCO)n2c(nc3ccccc32)c1C#N > 20.6 µM
Cc1nnc(NCc2n[nH]c(=O)c3ccccc23)c2ccccc12 > 20.6 µM
COc1ccc2c(c1OC)C(=O)N1c3ccccc3C(=O)N(c3ccc(F)cc3)C21 (stereo not given) > 20.6 µM
Cc1ccc(S(=O)(=O)c2cc3c(=O)n4cccc(C)c4nc3n(CC3CCCO3)c2=N)cc1 (stereo not given) > 20.6 µM
CC12CN3CC(C)(CN(C1)C3c1ccc(Br)cc1O)C2 (stereo not given) > 20.6 µM
Cc1ccc(/C(O)=C2/C(=O)C(=O)N(Cc3ccco3)C2c2cccs2)cc1 (stereo not given) > 20.6 µM
c1ccc2c(NCC3CCCO3)nc(-c3ccncc3)nc2c1 (stereo not given) > 20.6 µM
CCCCCCSC1=C(C#N)C(c2ccccc2)CC(=O)N1 (stereo not given) > 20.6 µM
C=CCN(CC=C)c1nc2ccccc2nc1C(C#N)C(=O)OC(C)C (stereo not given) > 20.6 µM
CCOc1ccc(C2=Nn3c(nnc3-c3ccccn3)SC2)cc1 > 20.6 µM
CCCCc1cc(=O)oc2c(CN(C)C)c(O)c(Cl)cc12 > 20.6 µM
Cc1c(O)c(CN2CCCCC2)cc2c3c(c(=O)oc12)CCC3 > 20.6 µM
Cc1ccc2cc(CN(C(=O)c3ccco3)c3ccccc3C)c(=O)[nH]c2c1 > 20.6 µM
Cc1nn(C)cc1/C=N/n1nnnc1N > 20.6 µM
CCCc1cc(C(=O)Cc2ccc(F)cc2)c(O)cc1O > 20.6 µM
COc1ccc(/C=N/n2cncn2)cc1CSc1ccccn1 > 20.6 µM
CN(C)CCCOC(=O)c1ccc(Cl)cc1Cl > 20.6 µM
Cc1ccc(S(=O)(=O)/C(C#N)=C/c2c(N3CCN(C)CC3)nc3c(C)cccn3c2=O)cc1 > 20.6 µM
